Bioassay records: PubChem BioAssay, The Scripps Research Institute Molecular Screening Center
Fam108B counter: blocks mouse Fam108B hydrolase in RBBP9 counter-screen; recombinant Fam108B, FP-Rh probe fluorescence polarization; inhibition, % at 9.51 µM; 300,000 tested, 0.33% active;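 active means inhibition above the screen mean inhibition plus 3 SD, computed separately per campaign, cut at about 18% in these data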;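 further: inhibitors lower polarization as less probe binds the enzyme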
LYPLA1 counter: LYPLA1 (human) inhibition in PME1 counter-screen. O75608. recombinant LYPLA1, FP-Rh probe fluorescence polarization. inhibition, % at 5.9 µM. 320,000 tested, 0.16% active. AID 2174;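 active means inhibition above the mean of all tested compounds plus 3 SD, set per campaign, cut at about 14% in these data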;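 further: inhibitors block serine hydrolase probe labeling of LYPLA1 so polarization falls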
PME-1 primary: blocks human protein phosphatase methylesterase 1 | Q9Y570 | recombinant PME-1, FP-Rh probe fluorescence polarization | inhibition, % at 5.9 µM | 320,000 tested, 0.53% active | AID 2130;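 active means inhibition above the campaign mean of all compounds plus 3 SD, cut at about 26% in these data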;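 further: competitive labeling of PME-1 active site by serine hydrolase directed probe; inhibitors block probe labeling so polarization falls and inhibition rises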
LYPLA2 inh: blocks human lysophospholipase 2, a PME1 counter-screen; O95372; recombinant LYPLA2, FP-Rh probe fluorescence polarization; inhibition, % at 5.9 µM; 320,000 tested, 0.38% active; AID 2177;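 active means inhibition above the screen-wide mean plus 3 SD, limit set per campaign, cut at about 26% in these data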
PREPL inh: inhibits the human prolyl oligopeptidase-like enzyme. AID 2751. 320,000 tested, 0.68% active. recombinant PREPL, fluorescence polarization activity-based probe. inhibition, % at 5.96 µM. Q4J6C6
Target sequence (Q4J6C6 whole entry, looked up): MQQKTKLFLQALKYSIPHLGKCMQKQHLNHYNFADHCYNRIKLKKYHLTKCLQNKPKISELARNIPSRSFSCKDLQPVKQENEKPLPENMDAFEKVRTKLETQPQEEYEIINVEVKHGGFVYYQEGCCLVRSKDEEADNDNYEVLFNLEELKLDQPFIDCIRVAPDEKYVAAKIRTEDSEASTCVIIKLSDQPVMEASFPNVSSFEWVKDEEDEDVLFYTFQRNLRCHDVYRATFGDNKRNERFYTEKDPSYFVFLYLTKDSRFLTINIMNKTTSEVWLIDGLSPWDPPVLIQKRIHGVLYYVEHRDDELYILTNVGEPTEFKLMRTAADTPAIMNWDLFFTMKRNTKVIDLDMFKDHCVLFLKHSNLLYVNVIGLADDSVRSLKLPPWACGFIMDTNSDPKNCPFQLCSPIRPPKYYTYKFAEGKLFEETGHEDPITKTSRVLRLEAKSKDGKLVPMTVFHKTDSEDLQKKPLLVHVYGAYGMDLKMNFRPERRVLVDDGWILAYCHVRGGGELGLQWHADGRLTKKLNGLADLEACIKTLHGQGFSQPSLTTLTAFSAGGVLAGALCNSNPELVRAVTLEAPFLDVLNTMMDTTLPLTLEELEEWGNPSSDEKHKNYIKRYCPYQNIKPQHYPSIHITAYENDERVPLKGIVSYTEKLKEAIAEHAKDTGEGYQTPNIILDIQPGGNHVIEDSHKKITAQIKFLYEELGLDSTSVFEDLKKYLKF
PREPL inh cf: human PREPL inhibition, confirmation. shares compounds with PREPL inh. recombinant PREPL, fluorescence polarization activity probe. inhibition, % at 5.96 µM. 2,000 tested, 67% active
Each line names hits and unclear results; the compound was inactive in the other large screens (follow-up assays come after a bar, where shown); ! = a repeat was not active. An excerpt weighted towards active compounds, which were near 1.3% of everything screened. Unless noted, no stated cut-off is given here; in the data, active means inhibition above about 43%; inactive means the rest.

O=C(C1=C[C@@H](c2ccc(C(F)(F)F)cc2)C[C@@H](OCc2ccc(CO)cc2)O1)N1CCN(Cc2ccccc2)CC1	PREPL inh 52 | PREPL inh cf 57
CCN1CCN(C(=O)C(C)Nc2ccc(OC)cc2OC)CC1 (configuration not stated)	PREPL inh 50 | PREPL inh cf 46
CN(C)c1ccc(C(CNC(=O)c2ccccc2Br)c2c[nH]c3ccccc23)cc1 (configuration not stated)	PREPL inh 56 | PREPL inh cf inactive
CCCCN1C(Nc2ccccc2)=NC[C@@H]1CC(C)C	none
COc1ccccc1Nc1ccc(N)cc1	PREPL inh 83.6 | PREPL inh cf inactive
CCN1CCN(c2cc(C)c3cc(NC(=O)CCC(=O)N4CCN(c5ccccc5OC)CC4)ccc3n2)CC1	none
COc1ccc(S(=O)(=O)N2CCOCC2)cc1NC(=O)c1cc(=O)[nH]c2ccccc12	none (no result: Fam108B counter)
O=C(c1ccc(-c2ccccc2)cc1)c1ccccc1C(=O)N1CCOCC1	PREPL inh 46 | PREPL inh cf inactive
OCCN1CCN(CCCN2c3ccccc3Sc3ccc(Cl)cc32)CC1	PREPL inh 48 | PREPL inh cf inactive
Nc1nn(-c2ccccc2)c(N)c1N=Nc1ccc2c(c1)OCO2	PREPL inh 59.5 | PREPL inh cf 60.3
CNC(=O)Cn1nc(-c2ccc(Cl)cc2)c2ccccc2c1=O	none
Cc1c(C(=O)N2CCN(Cc3ccc4c(c3)OCO4)CC2)sc2ncnc(N3CCN(c4ccccc4F)CC3)c12	PREPL inh 48 | PREPL inh cf 44
CCCCC(CCC(=O)O)(C(=O)OCC)c1csc(Nc2ccccc2)n1 (configuration not stated)	none
CCCCN1C(=N)N([C@@H](CCC)CN2CCC[C@H]2CN2C(N)=NC[C@H]2CC(C)C)C[C@H]1Cc1ccccc1	PREPL inh 48 (no result: Fam108B counter, LYPLA1 counter, PME-1 primary, LYPLA2 inh) | PREPL inh cf 49
O=C1/C(=C/c2ccccc2F)SC(=S)N1CCC(=O)N1CCCCC1CCO (configuration not stated)	PREPL inh 46 | PREPL inh cf 43
O=C(c1ccco1)N1CCN(c2c([N+](=O)[O-])nn(-c3cccc(Cl)c3)[n+]2[O-])CC1	none
Cc1ccc(C)c(N2CCN(C(=S)Nc3ccc4nc(N5CCOCC5)cc(C)c4c3)CC2)c1	PREPL inh 53.8 | PREPL inh cf inactive
COc1ccc(CC2=CC(=O)c3ccccc3C2=O)cc1	none
O=C1OC[C@@H]2CCCN2C(=O)[C@H](CC(=O)N(CCO)Cc2ccccc2)C/C=C\C[C@H]1Cc1ccc(F)cc1	PREPL inh 51 (no result: Fam108B counter, LYPLA1 counter, PME-1 primary, LYPLA2 inh) | PREPL inh cf inactive
c1ccc(C(c2nnnn2Cc2ccco2)N2CCN(c3nc4ccccc4s3)CC2)cc1 (configuration not stated)	PREPL inh 44 | PREPL inh cf inactive
CN1CCN(C(=O)C2=C[C@@H](c3ccc(C(F)(F)F)cc3)C[C@@H](OCc3ccc(CO)cc3)O2)CC1	PREPL inh 59 | PREPL inh cf 59
Cc1cccc(NC(=O)c2c(O)c3ccccc3n(C)c2=O)c1	none
COc1ccc(-n2c(COc3ccc(Cl)cc3)nnc2SCc2ccc(C#N)cc2)cc1	none
COc1ccccc1OCCCC(=O)Nc1ccc(N2CCOCC2)cc1	none
Clc1ccc(OCc2nn3c(C4CCCCC4)nnc3s2)cc1	PREPL inh 46 | PREPL inh cf inactive
C/C(=N\NC(=O)C1CCCN(S(=O)(=O)c2ccccc2)C1)c1ccncc1 (configuration not stated)	PREPL inh 43.2 | PREPL inh cf inactive
Cc1cc[n+](CC(=O)c2ccccc2)c2ccccc12	PREPL inh 59.8 | PREPL inh cf inactive
CN(C)CCCN1c2ccccc2Sc2ccc(Cl)cc21	PREPL inh 45! | PREPL inh cf 45
NC1=C(Br)C(=O)c2ccccc2C1=O	none
COc1cccc(C(=O)/C=C/Nc2ccc(NC(C)=O)cc2)c1	none
Cc1ccc(N=Cc2sc(O)c3ccccc23)cc1	PREPL inh 50 | PREPL inh cf 54
Cc1ccc(-c2csc(=Nc3cccnc3)n2CCCN2CCCC2=O)cc1C	PREPL inh 49 | PREPL inh cf 54
COc1ccc(-c2csc(NC(C)c3nc4cc(C(=O)NCCCO)ccc4n3Cc3ccc(C)cc3)n2)cc1 (configuration not stated)	none
COc1cc2ccccc2cc1C(=O)Nc1ccc(C)cn1	none
Cc1ccc(-c2csc(=Nc3cccnc3)n2CCCn2ccnc2)cc1C	PREPL inh 47 | PREPL inh cf 57
Oc1ccc(N=Nc2ccc3c(c2)OCO3)c2ccccc12	none
COc1cccc(C2CC(c3ccc(C)cc3)Nc3nc(N)nn32)c1 (configuration not stated)	PREPL inh 49 | PREPL inh cf 51
CCCCn1c(CCc2ccccc2)nc2cc3[nH]c(=O)c(C(C)C)nc3cc21	PREPL inh 44 | PREPL inh cf inactive
CSc1ccc(S(=O)(=O)N2CCC(C(=O)Nc3ccc(C(N)=O)cc3)CC2)cc1	none
CC(C)CN(CCNC(=O)CN1N=C(c2ccc(Cl)cc2)CCC1=O)CC(C)C	PREPL inh 49 | PREPL inh cf inactive
COc1cc(/C=N/N=C(N)N)ccc1OCc1ccccc1Cl	PREPL inh 49 | PREPL inh cf 48
Cc1nc2ccc([N+](=O)[O-])cc2c(=O)n1Cc1ccc(Br)cc1	none
O=C(N/N=C/c1ccc([N+](=O)[O-])o1)c1cn(-c2ccccc2)nc1-c1ccc(Cl)cc1	none
COc1ccc2nc3cc(Cl)ccc3c(Nc3cc(CN4CCCC4)c(O)c(CN4CCCC4)c3)c2n1	PREPL inh 64 | PREPL inh cf 54
c1cncc(N=c2scc(-c3cccc4ccccc34)n2CCCn2ccnc2)c1	PREPL inh 53 | PREPL inh cf 54
COc1ccc(COC(=O)Nc2cc3c(C(F)(F)F)nn(C)c3s2)cc1	PREPL inh 45 | PREPL inh cf inactive
COc1ccc(Nc2c3ccccc3nc3ccccc23)cc1	PREPL inh 46.8 | PREPL inh cf 44.8
O=C(CSc1nc2nn(-c3ccccc3)c(=O)c-2c2n1CCCCC2)Nc1ccc(OC(F)F)cc1	none (no result: Fam108B counter, LYPLA1 counter, PME-1 primary, LYPLA2 inh)
CN1c2ccccc2N(C)C1c1ccc2c(c1)OCO2	none
Cc1c(C(=O)N2CCN(c3ccccn3)CC2)sc2ncnc(N3CCN(c4ccccc4)CC3)c12	PREPL inh 44 | PREPL inh cf inactive
CCOc1cc(/C=C(/C#N)c2ccc(F)cc2)ccc1OCc1ccc(C(=O)O)o1	none
COC(=O)[C@]1(C)N[C@H](CN(C)C(=O)Nc2ccc(OC)cc2)[C@@H]2C(=O)N(Cc3ccccc3)C(=O)[C@@H]21	none (no result: Fam108B counter, LYPLA1 counter, PME-1 primary, LYPLA2 inh)
CCCCN1C(=N)N([C@@H](CN2CCC[C@H]2CN2C(N)=NC[C@@H]2Cc2ccccc2)C(C)C)C[C@H]1Cc1ccccc1	PREPL inh 65 (no result: Fam108B counter, LYPLA1 counter, PME-1 primary, LYPLA2 inh) | PREPL inh cf 59
COc1cccc(-n2c(SCC(=O)N3CCCCC3)nc3c([nH]c4ccccc43)c2=O)c1	none
COc1cc(/C=N/NC(=O)Cc2ccccc2)cc([N+](=O)[O-])c1O	none
CC(C)(C)c1ccc(C(=O)N2CCNCC2)cc1	none
N#Cc1ccc(CSc2nnc(-c3cccnc3)n2-c2ccccc2)cc1	PREPL inh 46.0 | PREPL inh cf inactive
COc1ccc(CCNC(=O)CCCOc2ccc(C)cc2)cc1OC	none
O=c1c(-c2ccccc2)c(-c2ccccc2)oc2cc(O)cc(O)c12	none
